Broadly, the AC50 is the midpoint of the concentration-response curve, whichever way the signal moves.

The structures appear in SMILES notation. The source made the active and inactive calls. How the source made its calls: active means hit-call score of the fitted dose curve at least 0.9, where 1 is the maximum; inactive means score below 0.9.

This note sets out measurements from PubChem BioAssay (EPA / NIEHS).

The first test deals with Retinoic acid receptor alpha (Homo sapiens) (UniProt P10276). Put plainly: ATG_DR5_RAR_CIS: Attagene CIS-FACTORIAL HepG2 Assay for human Retinoic Acid Receptor Alpha (RARE), DR5 submotif (AID 2282934).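 On AC50: reporter responds to endogenous RAR alpha beta and gamma in HepG2 not RARA alone.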 Particulars: HepG2 Attagene cis-factorial RARE DR5 reporter, mRNA; actives raise or lower the signal. In short, it runs like this: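 HepG2 cells transiently transfected with multiplexed reporter units; DR5 cis-element drives reporter through endogenous transcription factors. After 24 h dosing, reporter mRNA quantified by RT-PCR, fluorescent labeling, HpaI digestion and capillary electrophoresis; bidirectional fitting versus DMSO.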
Chain of Retinoic acid receptor alpha (Homo sapiens) (P10276 whole entry, looked up): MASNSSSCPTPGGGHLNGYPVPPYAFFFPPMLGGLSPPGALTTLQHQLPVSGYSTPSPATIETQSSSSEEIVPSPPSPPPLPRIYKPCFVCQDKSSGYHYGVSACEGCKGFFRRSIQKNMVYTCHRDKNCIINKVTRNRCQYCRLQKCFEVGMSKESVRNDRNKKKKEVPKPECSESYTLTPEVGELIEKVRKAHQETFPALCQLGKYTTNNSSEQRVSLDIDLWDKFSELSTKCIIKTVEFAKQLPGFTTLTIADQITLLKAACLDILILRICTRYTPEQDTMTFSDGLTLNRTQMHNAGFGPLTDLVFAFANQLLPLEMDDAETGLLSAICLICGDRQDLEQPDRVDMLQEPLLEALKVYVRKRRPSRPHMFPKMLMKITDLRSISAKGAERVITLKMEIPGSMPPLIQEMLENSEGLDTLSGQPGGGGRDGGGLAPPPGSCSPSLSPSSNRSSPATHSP
As for `Cc1ccc(N=C=O)cc1N=C=O`, the molecule was classed as inactive.
For the molecule `[As]#[In]`, the call was inactive.
For the molecule `CCCCCCCCOC(=O)c1ccc(C(=O)OCCCCCCCC)c(C(=O)OCCCCCCCC)c1`, the molecule was called inactive.
On to `CCOC(=O)[C@]1(c2ccccc2)Oc2ccccc2[C@@H]1N`, for which the AC50 was 13.6 µM (active).
With `Nc1ccc(N=Nc2ccccc2)cc1`, the molecule was classed as inactive.
With `O=P(OCCCl)(OCCCl)OCCCl`, the molecule was called inactive.
Still for that read-out and setting: the result for `C=CCc1ccc2c(c1)OCO2` reads “inactive”; that for `CC(C)(C)C(O)(CCc1ccc(Cl)cc1)Cn1cncn1` (stereo unspecified), “inactive”.
As to `N#CC(Br)(Br)C(N)=O`, the molecule was classed as inactive.
For the molecule `CN(C)c1ccc(C(=O)c2ccc(N(C)C)cc2)cc1`, the outcome was inactive.
Still for that read-out and setting: the same measure for `O=C(Oc1ccc(Br)cc1)N1CCN2CCC1CC2`: “inactive”; for `Cc1cc(N=Nc2ccccc2C)ccc1N`: “inactive”; for `OCCCl`: “inactive”.
With `CC(C)COC(=O)c1ccccc1C(=O)OCC(C)C`, the molecule was classed as inactive.
On the same count and under the same terms, the same measure for `Clc1ccc(Cl)c(Cl)c1`: “inactive”.
As for `O=[N+]([O-])C(Br)(CO)CO`, the AC50 was 153 µM (active).
For `OCCOCCO`, the outcome was inactive.
The same measure, in the same setting: the result for `Nc1ccc(Cc2ccc(N)cc2)cc1` reads “inactive”.
For the molecule `Nc1cc(Cl)cc(C(=O)O)c1Cl`, the outcome was inactive.
Turning to `C1=Cc2cccc3cccc1c23`, the result was inactive.
Take `ClCCOCCCl`: the outcome was inactive.
Regarding `Cc1cccc(N)c1N`, the AC50 is 106 µM (active).
Regarding `CC(C)(O)c1cnn2c(-c3ccc(F)c(-c4c(F)cccc4C#N)c3)cnc2n1`, the call was inactive.

Another test deals with Transcription factor E2F1 (Homo sapiens) (UniProt Q01094). Put plainly: ATG_E2F_CIS: Attagene CIS-FACTORIAL HepG2 Assay for human E2F Transcription Factor 1 (AID 2282935). The following applies: HepG2 Attagene cis-reporter, E2F reporter RNA transcripts; actives raise or lower the signal. A digest of the protocol: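 Liver-derived HepG2 cells expressing transfected promoter-driven reporter units received test chemical for 24 hours. Signal gains or losses were fitted bidirectionally against DMSO.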
Chain of Transcription factor E2F1 (Homo sapiens) (Q01094 whole entry, looked up): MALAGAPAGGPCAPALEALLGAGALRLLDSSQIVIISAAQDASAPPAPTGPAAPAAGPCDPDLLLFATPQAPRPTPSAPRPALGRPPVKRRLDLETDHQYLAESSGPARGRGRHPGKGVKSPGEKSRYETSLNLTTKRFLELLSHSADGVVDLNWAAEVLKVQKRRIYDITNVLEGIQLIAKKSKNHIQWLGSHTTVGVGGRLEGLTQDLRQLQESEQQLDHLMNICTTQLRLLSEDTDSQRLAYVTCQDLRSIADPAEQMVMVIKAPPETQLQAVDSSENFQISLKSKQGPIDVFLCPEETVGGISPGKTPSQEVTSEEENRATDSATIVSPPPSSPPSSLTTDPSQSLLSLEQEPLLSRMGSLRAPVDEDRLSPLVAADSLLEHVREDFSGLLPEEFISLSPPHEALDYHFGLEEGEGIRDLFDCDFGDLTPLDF
Regarding `Cc1ccc(N=C=O)cc1N=C=O`, the call was inactive.
As for `CCOC(=O)[C@]1(c2ccccc2)Oc2ccccc2[C@@H]1N`, the call was inactive.
On to `Nc1ccc(N=Nc2ccccc2)cc1`, for which the molecule was called inactive.
The same measure, in the same setting: the same measure for `CC(C)(C)C(O)(CCc1ccc(Cl)cc1)Cn1cncn1` (stereo unspecified): “inactive”; for `CCC12COCN1COC2`: “inactive”; for `CN(C)c1ccc(C(=O)c2ccc(N(C)C)cc2)cc1`: “inactive”.
Same read-out and setting: the same measure for `O=C(Oc1ccc(Br)cc1)N1CCN2CCC1CC2`: “inactive”.
Same read-out and setting: the result for `Clc1ccc(C(c2ccc(Cl)cc2)C(Cl)(Cl)Cl)cc1` reads “inactive”.
In the case of `Nc1cc(Cl)cc(C(=O)O)c1Cl`, the call was inactive.
The same measure, in the same setting: the same measure for `C1=Cc2cccc3cccc1c23`: “inactive”.

Test system in another test: not listed separately
The test is described as follows: ATG_E_Box_CIS: Attagene CIS-FACTORIAL HepG2 Assay for human Enhancer Box (E-box) (AID 2282936). Particulars: HepG2 E-box cis-reporter transcription, actives raise or lower the signal. A digest of the protocol:
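In this cell-based setup, HepG2 cells bearing transfected promoter-driven reporter units were exposed to chemicals for 24 h; reporter transcripts were amplified, 6-FAM-labelled, cut with HpaI and sized by capillary electrophoresis.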
On to `Cc1ccc(N=C=O)cc1N=C=O`, for which the outcome was inactive.
Take `[As]#[In]`: the result was inactive.
For the molecule `CCCCCCCCOC(=O)c1ccc(C(=O)OCCCCCCCC)c(C(=O)OCCCCCCCC)c1`, the result was inactive.
As to `CCOC(=O)[C@]1(c2ccccc2)Oc2ccccc2[C@@H]1N`, the outcome was inactive.
The same measure, in the same setting: the same measure for `CN(C)C(=O)Nc1ccc(Cl)cc1`: “inactive”.
For `Nc1ccc(N=Nc2ccccc2)cc1`, the AC50 is 100 µM (active).
`O=P(OCCCl)(OCCCl)OCCCl`: the outcome was inactive.
Same read-out and setting: the same measure for `C=CCc1ccc2c(c1)OCO2`: “inactive”; for `CC(C)(C)C(O)(CCc1ccc(Cl)cc1)Cn1cncn1` (stereo unspecified): “inactive”; for `CCC12COCN1COC2`: “inactive”.
As to `N#CC(Br)(Br)C(N)=O`, the result was inactive.
For `COC(=O)c1ccccc1N`, the result was inactive.
In the case of `O=C(N[C@H](c1ccccc1)[C@@H]1CN2CCC1CC2)c1c(Cl)ccc(C(F)(F)F)c1Cl`, the result was inactive.
On the same count and under the same terms, the same measure for `CN(C)c1ccc(C(=O)c2ccc(N(C)C)cc2)cc1`: “inactive”; for `O=C(Oc1ccc(Br)cc1)N1CCN2CCC1CC2`: “inactive”; for `Cc1cc(N=Nc2ccccc2C)ccc1N`: “inactive”.
Still for that read-out and setting: the result for `OCCCl` reads “inactive”.
As to `CC(C)COC(=O)c1ccccc1C(=O)OCC(C)C`, the AC50 is 100 µM (active).
For `Clc1ccc(C(c2ccc(Cl)cc2)C(Cl)(Cl)Cl)cc1`, the outcome was inactive.
Still for that read-out and setting: the same measure for `Clc1ccc(Cl)c(Cl)c1`: “inactive”; for `O=[N+]([O-])C(Br)(CO)CO`: “inactive”.
Same read-out and setting: the same measure for `OCCOCCO`: “inactive”; for `Nc1ccc(Cc2ccc(N)cc2)cc1`: “inactive”.
Turning to `Nc1cc(Cl)cc(C(=O)O)c1Cl`, the result was inactive.
The same measure, in the same setting: the same measure for `C1=Cc2cccc3cccc1c23`: “inactive”; for `ClCCOCCCl`: “inactive”; for `Cc1cccc(N)c1N`: “inactive”.
With `CC(C)(O)c1cnn2c(-c3ccc(F)c(-c4c(F)cccc4C#N)c3)cnc2n1`, the outcome was inactive.
